Values without a mark were called inactive. No rule for the calls is given here.

This passage reports Potency results from PubChem BioAssay (NCATS).
Potency is read from the fitted curve at half-maximal effect.

The subject of this assay is HIV-1 nucleocapsid protein NCp7 (binding to TG oligonucleotide). The assay can be described thus: HIV Nucleocapsid (AID 346).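 Also: potency is for inhibitors that block NC binding and lower polarization.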 The conditions noted are these: HIV-1 NC / fluorescein-TGTGTGTG probe, fluorescence polarization. In a few lines:
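NCp7 100 nM + fluorescein TG4xF 10 nM; Hepes pH 7.5/250mM NaCl/1uM ZnCl2/0.004% PEG 20000; 1 hr RT; FP, 45 s exposure; oligo-only wells as negative control.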
In general terms: In fluorescence polarisation assays a small probe gives low polarisation when free and higher when bound to something large.
As for `COCCn1c(=O)c(-c2ccc(F)cc2)nc2cnc(N(C)C)nc21`, the Potency is greater than 20 µM.

For `O=c1c(-c2ccccc2)nc2cnc(N3CCOCC3)nc2n1Cc1ccc(F)cc1`, the Potency was greater than 20 µM.

For `COc1ccc(CNc2ncncc2-c2ccccc2OC)c(OC)c1`, the Potency was greater than 20 µM. The figure for `COc1ccc(-c2nc3cnc(N4CCOCC4)nc3n(C)c2=O)cc1` is greater than 20 µM. As for `CN(Cc1ccco1)c1ccnc(-c2cccnc2)n1`, the Potency is greater than 20 µM.

Consider `Cc1ccccc1-c1cncnc1N1CCN(C)CC1`, for which the Potency is greater than 20 µM. For `Cc1nc2cnc(N3CCOCC3)nc2n(Cc2cccs2)c1=O`, the Potency was greater than 20 µM. Take `O=C(c1csnn1)N1CCC[C@@]2(CCN(Cc3nccs3)C2)C1`: the Potency was greater than 20 µM. With `O=C(c1csnn1)N1CCC2(CCN(Cc3ccccc3)CC2)CC1` the figure was greater than 20 µM. Consider `c1cncc(-c2cncnc2-n2ccnc2)c1`, for which the Potency is greater than 20 µM. For `N#Cc1cccc(-c2nccc(-n3ccnc3)n2)c1`, the Potency is greater than 20 µM.

In the case of `O=S(=O)(c1ccccc1)N1CCC2(CC1)CN(c1ccncc1)C2`, the Potency was greater than 20 µM. As for `O=C(c1ccncc1)N1CCC2(CCCN(c3ccc(-c4ccccc4)cc3)C2)CC1`, the Potency is greater than 20 µM. The figure for `COCC(=O)N1CCC2(CC1)CCN(c1ccccc1)CC2` is greater than 20 µM; for `FC(F)(F)c1ccccc1-c1ccc2ncnc(NC3CC3)c2c1` it is greater than 20 µM.

Turning to `Fc1ccc(Nc2ccnc(-c3ccoc3)n2)cc1`, the Potency is greater than 20 µM.

As to `CN(Cc1ccco1)c1ccnc(-c2cccc(NS(C)(=O)=O)c2)n1`, the Potency was greater than 20 µM. The figure for `CN(C)c1ccc(-c2cncnc2-n2ccnc2)cc1` is greater than 20 µM. Turning to `CNc1ncncc1-c1c(C)noc1C`, the Potency is greater than 20 µM. With `COc1ccc(CNc2ccnc(-c3cccc(C#N)c3)n2)c(OC)c1` the figure was greater than 20 µM. The figure for `N#Cc1cccc(-c2cncnc2NCc2ccccc2)c1` is greater than 20 µM; for `Cc1noc(C)c1-c1ccc2ncnc(NC3CC3)c2c1` it is greater than 20 µM.

Regarding `COCCn1c(=O)c(-c2ccccc2)nc2cnc(Nc3cccc(OC)c3)nc21`, the Potency was greater than 20 µM. For the compound `Cc1ccccc1-c1cc(Nc2ccccc2)ncn1`, the Potency is greater than 20 µM. The figure for `CCNc1ncc2nc(CCc3ccccc3)c(=O)n(-c3ccc(OC)cc3)c2n1` is greater than 20 µM. With `CN(C)c1ncc2nc(-c3ccc(F)cc3)c(=O)n(C3CC3)c2n1` the figure was greater than 4 µM; with `CN(Cc1ccco1)c1ncnc2ccc(-c3ccccc3C(F)(F)F)cc12`, greater than 20 µM. With `O=c1c(-c2ccc(Cl)cc2)nc2cncnc2n1Cc1ccccc1Cl` the figure was greater than 20 µM; with `COC(=O)N1CCC2(CCN(C(=O)Nc3ccccc3)CC2)CC1`, greater than 20 µM; with `O=C(Nc1cccc(F)c1)N1CCC2(CC1)CCN(S(=O)(=O)c1ccccc1)CC2`, greater than 20 µM. For the compound `CN1CCN(c2ncc3ncc(=O)n(-c4ccccc4)c3n2)CC1`, the Potency was greater than 20 µM. On to `CS(=O)(=O)N1CCC2(CCN(c3ccncc3)CC2)CC1`, for which the Potency was greater than 20 µM. The figure for `COc1cccc(-c2cc(NCc3ccc(OC)cc3OC)ncn2)c1` is greater than 20 µM; for `O=C(c1cc(C(F)(F)F)cc(C(F)(F)F)c1)N1CCC[C@@]2(CCN(c3ccccc3)C2)C1` it is greater than 20 µM. Turning to `Cn1c(=O)c(CCc2ccccc2)nc2cnc(Nc3ccccc3)nc21`, the Potency is greater than 20 µM.

For the compound `Cn1c(=O)c(-c2ccc(Cl)cc2)nc2cnc(Oc3ccccc3)nc21`, the Potency was greater than 20 µM. Take `Cn1c(=O)c(-c2cc(F)cc(F)c2)nc2cnc(Oc3cccc(Cl)c3)nc21`: the Potency is greater than 20 µM. With `COc1ccc(CNc2ncncc2-c2ccc(C(=O)N(C)C)cc2)c(OC)c1` the figure was greater than 20 µM; with `O=c1c(-c2ccc(F)cc2)nc2cnc(N3CCNCC3)nc2n1-c1ccccc1`, greater than 20 µM; with `COc1ccccc1CN1CC[C@@]2(CCCN(S(C)(=O)=O)C2)C1`, greater than 20 µM.
